D3 antag: qHTS of D3 Dopamine Receptor Antagonist: qHTS; D(3) dopamine receptor (Homo sapiens), P35462; D3R cells, DiscoveRx beta-arrestin luminescence, antagonist mode; hits give low values; max response, negative = inhibition, %; hit rate 2.5% among 360,000; in the data active means max response below about -50%; inconclusive means no clear call, values can overlap the other calls; further: on the % scale 0 is the no-effect control and ±100 the full control effect
Target sequence (P35462 whole entry, looked up): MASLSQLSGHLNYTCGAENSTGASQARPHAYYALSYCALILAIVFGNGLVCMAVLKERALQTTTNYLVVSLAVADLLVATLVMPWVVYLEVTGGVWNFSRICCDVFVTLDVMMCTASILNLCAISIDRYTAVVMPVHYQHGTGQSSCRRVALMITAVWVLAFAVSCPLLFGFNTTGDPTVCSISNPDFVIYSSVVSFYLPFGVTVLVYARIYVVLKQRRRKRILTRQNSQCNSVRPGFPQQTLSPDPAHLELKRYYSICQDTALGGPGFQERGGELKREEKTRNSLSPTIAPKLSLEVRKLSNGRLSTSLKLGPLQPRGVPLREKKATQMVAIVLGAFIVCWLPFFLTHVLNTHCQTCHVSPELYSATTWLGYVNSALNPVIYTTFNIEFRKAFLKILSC
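Cells expressing the human receptor were seeded at 1500 cells/well, incubated overnight at 37 degrees C in 5% CO2, then exposed to library compounds with dopamine controls for 90 minutes at 37 degrees C before luminescent detection.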
D1 PAM: Potentiators of Human D1 Dopamine Receptor: qHTS | D(1A) dopamine receptor (Homo sapiens), P21728 | HEK293 TREx D1 cells, calcium flux, dopamine EC20 potentiation | potentiation, % at 10 µM | hit rate 0.036% among 360,000; in the data active means potentiation above about 30%; further: 0% is about no effect
D3 ag: qHTS of D3 Dopamine Receptor Agonist: qHTS | D(3) dopamine receptor (Homo sapiens), P35462 | D3R DiscoveRx beta-arrestin cells, luminescence, 90 min | max activation, % | hit rate 0.58% among 410,000; in the data active means max activation above about 30%; further: 0% is about no effect
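Cells at 1500/well, incubated overnight, then treated with pinned compounds (dopamine as control) for 90 min at 37 degrees C. DiscoveRx reagent added for 30 - 60 minutes at room temperature; luminescence read.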
D1 agonist: Allosteric Agonists of the Human D1 Dopamine Receptor: qHTS. D(1A) dopamine receptor (Homo sapiens), P21728. HEK293 T-REx D1 cells, calcium flux, agonist mode. activation, % at 2 µM. hit rate 1% among 360,000; in the data active means activation above about 30%; further: 0% is about no effect
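Agonism was scored from calcium flux recorded over 180 s (1 read/s) after pintool compound addition, following a 10-cycle baseline. Cells were inducible force-coupled HEK293 TREx D1, plated overnight at 30 C and loaded with no-wash calcium dye.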
D1 antag: Antagonist of Human D 1 Dopamine Receptor: qHTS | D(1A) dopamine receptor (Homo sapiens), P21728 | activity change, negative = inhibition, % at 10 µM | hit rate 3.2% among 360,000 | AID 504652, 2011 | HEK293 TREx D1 cells, calcium flux, dopamine EC80; hits give low values; in the data active means activity change below about -30%; further: on the % scale 0 is the no-effect control and ±100 the full control effect
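Using tetracycline-induced force-coupled D1 Hek293 cells and a calcium dye, signals were followed for 180 s after compound, then for 180 s after EC80 dopamine, to detect inhibitors.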
An asterisk follows results filed as active. Only some compounds are listed: those with a hit (about 6.1% of all), similar ones and a draw of the others.

Screening Cc1c(C(=O)N(C)C)sc2nc(-c3ccccn3)[nH]c(=O)c12 returned D3 antag -57*, D1 PAM -2, D3 ag 1, D1 agonist 2 and D1 antag -4.
COc1cc(CNCCN2CCOCC2)ccc1OCC(=O)NC(C)(C)C was read as D3 antag 2, D1 PAM -21, D3 ag 11, D1 agonist 32* and D1 antag -1.
For CCOC(=O)c1cccc(NC(=O)N2CC(CC)Sc3ccccc32)c1 (stereo unspecified) the results were D1 PAM -1, D3 ag -3, D1 agonist -2 and D1 antag -6.
Screening C=CCN1[C@@H](Cc2ccccc2)COCCS1(=O)=O returned D3 antag -50* and D3 ag -25.
For CS/C(N)=N/N=C/c1ccc([N+](=O)[O-])cc1 the results were D3 antag -51*, D1 PAM 4, D3 ag -1, D1 agonist 1 and D1 antag -11.
`CCN1C(=O)C(CC(=O)Nc2ccc(OC)cc2)N(CCCN2CCN(c3ccc(F)cc3)CC2)C1=S` (stereo unspecified) gave D3 antag -12, D1 PAM -6, D3 ag -32, D1 agonist 11 and D1 antag -43*.
Screening O=C(N/N=C/c1cc([N+](=O)[O-])ccc1O)Nc1ccccc1 returned D3 antag -75*, D1 PAM 1, D3 ag -17, D1 agonist 0 and D1 antag 0.
`O=S(=O)(Nc1cccc2cccnc12)c1cccs1` gave D1 PAM -7, D1 agonist -1 and D1 antag 6.
Screening COc1ccc(CN2CCCC(C(=O)N3CCCC3)C2)c(OC)c1 (stereo unspecified) returned D3 antag -10, D1 PAM -1, D3 ag -15, D1 agonist 0 and D1 antag 4.
COc1cc(OC)cc(-c2c(-c3cccs3)c3cc(-c4ccc(N(C)C)nc4)ccc3n2C)c1 was read as D3 antag 0, D1 PAM -2, D3 ag 47* and D1 agonist 1.
For CC1CCN(S(=O)(=O)c2ccc3c(ccc(=O)n3CC(=O)Nc3ccc(C(C)C)cc3)c2)CC1 the results were D1 PAM 5, D3 ag -12, D1 agonist 2 and D1 antag -15.
For COc1ccc(C(=O)Nc2ccc(S(=O)(=O)N3CCOCC3)cc2)cc1[N+](=O)[O-] the results were D3 antag -12, D1 PAM -3, D3 ag 1, D1 agonist 11 and D1 antag 4.
Screening COC(=O)C1=C(C)N(Cc2ccco2)C(=O)N[C@H]1c1ccccc1 returned D1 PAM 1, D1 agonist -1 and D1 antag -49*.
Screening CCOC(=O)c1oc2cccc(O)c2c1C returned D3 antag -17, D1 PAM -3, D3 ag -7, D1 agonist 2 and D1 antag -1.
Screening CCCNC(=S)Nc1ccc(S(N)(=O)=O)cc1 returned D3 antag -16, D1 PAM 8, D3 ag -3, D1 agonist 0 and D1 antag 4.
For CCOc1ccccc1-c1noc(CSc2nnc(-c3ccccc3)n2-c2ccc(OC)cc2)n1 the results were D1 PAM 2, D3 ag 2, D1 agonist 2 and D1 antag -3.
Cc1cccc(C)c1NC(=O)C(c1ccccc1OC(F)(F)F)N1CCN(C/C=C/c2ccccc2)CC1 (stereo unspecified) was read as D3 antag -63* and D3 ag -15.
CCCOc1ccc(CSc2nc3ccccc3[nH]2)cc1 was read as D3 antag -65*, D1 PAM -4, D3 ag 11, D1 agonist 9 and D1 antag -30.
O=[N+]([O-])c1ccc2n[nH]nc2c1 was read as D3 antag -70*, D1 PAM -2, D3 ag -5, D1 agonist 5 and D1 antag -7.
`CCOC(=O)c1ccc(NC(=S)N(CCCN2CCN(C)CC2)Cc2cccs2)cc1` gave D3 antag -5, D1 PAM -6, D3 ag -15, D1 agonist 9 and D1 antag 2.
For CN(C)c1ccc(/C=C(/C#N)C(=O)NCc2ccccc2)o1 the results were D3 antag -88*, D1 PAM -4, D3 ag -17, D1 agonist 102* and D1 antag -3.
Screening Cc1[nH]nc2c1C(c1ccoc1)C(C#N)=C(N)O2 (stereo unspecified) returned D3 antag 24, D1 PAM -2, D3 ag -3, D1 agonist 2 and D1 antag -8.
For COc1cc(CN2CCN(Cc3c[nH]c4ccccc34)CC2CCO)cc(OC)c1 (stereo unspecified) the results were D3 antag 0, D1 PAM 1, D3 ag -10, D1 agonist 17 and D1 antag 8.
Screening CCCCNc1c(-c2ccccn2)nc2nc(C)cc(C)n12 returned D3 antag 26 and D3 ag 2.
`O=C(NCc1ccc(F)cc1)c1ccc(NC(=O)N2CC3CCCN3c3ccccc32)cc1` (stereo unspecified) gave D1 PAM -3, D3 ag -6, D1 agonist -1 and D1 antag 3.
COc1ccc(C(CNC(=O)c2ccc(-c3cccc(C(F)(F)F)c3)o2)N2CCOCC2)cc1 (stereo unspecified) was read as D3 antag -30, D1 PAM 7, D3 ag -17, D1 agonist 34* and D1 antag 30.
`CC(=O)Nc1ccc(CN(C)CC2CCCN(CCc3cccc(C(F)(F)F)c3)C2)cc1` (stereo unspecified) gave D3 antag -11, D1 PAM -3, D3 ag -8, D1 agonist 4 and D1 antag -5.
`CCOc1ccccc1CNC(=O)c1cc2oc3ccccc3c2n1CC` gave D3 antag -20, D1 PAM -6, D3 ag 8, D1 agonist 1 and D1 antag -43*.
For O=C(CSc1nc(=O)n(Cc2ccco2)c2c1CCC2)NCc1ccccc1Cl the results were D1 PAM 1, D3 ag 7 and D1 agonist 3.
